This is an account of results in PubChem BioAssay (NCATS).

Several values for one entry are separate records, joined by “and”; a condition that tells them apart may be missing. Equal values may be shown once. Records with an inconclusive call do not appear. Activity calls are given as the source filed them. The call rests on the fitted dose curve; in most records, active means well fitted curve in the direction sought with a large enough effect; inconclusive means small, poorly fitted or top-dose-only effect, or another doubt; inactive means no such curve, though single readings can be large; an effect the other way counts as inactive or inconclusive.

Experiment [1] can be described thus: P-glycoprotein substrates identified in KB-8-5-11 adenocarcinoma cell line, qHTS therapeutic library screen (AID 1346987). Further: nearly all actives have a fitted effect of over 65% in size. In short, it runs like this: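 Compounds are pinned in dose-response onto KB-8-5-11 cells (500 cells/well, colchicine-free medium) and left 72 h at 37 degree C. CellTiter-Glo luminescence then yields AC50 values.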
In general terms: In qHTS, concentration-response curves come from the screen itself.

Experiment [2] in a line: NS1 protein of Zika virus - qHTS assay to identify small molecule inhibitors in human HEK 293 cells (AID 1347053). Further: nearly all actives have a fitted effect of over 55% in size. Summed up: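 Read-out is a two-antibody TR-FRET for ZIKV NS1, normalized between uninfected cells and infected cells. Compound added 1 h before MR766 infection at MOI 0.5; human HEK 293 cells incubated 24 h, 37 C.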
The nature of experiment [3]: qHTS of pediatric cancer cell lines to identify multiple opportunities for drug repurposing: Primary screen for TC32 cells (AID 1347089). Further: nearly all actives have a fitted effect of over 60% in size. Summed up:
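Luminescent CellTiter-Glo read-out of metabolically active TC32 cells after 48 h compound exposure. Primary: MIPE 11-point, 0.78 nM–46 µM; NPC 8-point, 0.59 nM–46 µM. Confirmatory: 11-point dilutions.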

Experiment [4] in a line: qHTS of pediatric cancer cell lines to identify multiple opportunities for drug repurposing: Primary screen for A673 cells (AID 1347092). Further: nearly all actives have a fitted effect of over 45% in size. Summed up: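 A673 cells (500-1,000 cells/well in growth media) were pre-incubated 5 h at 37 degrees C, then exposed to compounds for 48 h. Viability was read as CellTiter-Glo luminescence; concentration-response curves came directly from the primary screen.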

Experiment [5] in a line: qHTS of pediatric cancer cell lines to identify multiple opportunities for drug repurposing: Primary screen for BT-37 cells (AID 1347094). In short, it runs like this:
(§1)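 Viability was measured as metabolically active cells after 48 hours of treatment, read by CellTiter-Glo luminescence. Compounds were tested at multiple final concentrations, giving concentration-response curves.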

The nature of experiment [6]: qHTS of pediatric cancer cell lines to identify multiple opportunities for drug repurposing: Primary screen for Saos-2 cells (AID 1347097). Further: nearly all actives have a fitted effect of over 40% in size. Summed up: as §1
Experiment [7] is described as follows: qHTS of pediatric cancer cell lines to identify multiple opportunities for drug repurposing: Primary screen for SK-N-SH cells (AID 1347098). Further: nearly all actives have a fitted effect of over 65% in size. Summed up: (§2)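 Cells (500-1,000/well) rested 5 h, then received compounds for 48 h; metabolically active cells were measured by CellTiter-Glo luminescence. Final concentrations spanned up to 46 µM (MIPE, 11-point) or 0.59 nM-46 µM (NPC, 8-point) in primary screens, 11-point in follow-ups.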

A short description of experiment [8]: qHTS of pediatric cancer cell lines to identify multiple opportunities for drug repurposing: Primary screen for SJ-GBM2 cells (AID 1347091). In short, it runs like this:
(§3)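 Cell viability, CellTiter-Glo luminescence; 500-1,000 cells/well, 8- or 11-point titration, 48 h compound exposure at 37 degrees C, 5% CO2. Controls: DMSO neutral, bortezomib 2.3 µM final as positive.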

A short description of experiment [9]: qHTS of pediatric cancer cell lines to identify multiple opportunities for drug repurposing: Primary screen for SK-N-MC cells (AID 1347093). Summed up: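 Metabolically active cells were quantified by ATP-dependent luminescence (CellTiter-Glo, 15 min at room temperature) following 48 h treatment. Cells had been plated at 500-1,000 per well and settled for 5 h beforehand.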

The nature of experiment [10]: qHTS of pediatric cancer cell lines to identify multiple opportunities for drug repurposing: Primary screen for NB-EBc1 cells (AID 1347095). Summed up: as §1
Experiment [11] can be described thus: qHTS of pediatric cancer cell lines to identify multiple opportunities for drug repurposing: Primary screen for U-2 OS cells (AID 1347096). Further: nearly all actives have a fitted effect of over 50% in size. In short, it runs like this: as §2
Experiment [12] is described as follows: qHTS of pediatric cancer cell lines to identify multiple opportunities for drug repurposing: Primary screen for NB1643 cells (AID 1347099). Further: nearly all actives have a fitted effect of over 50% in size. Summed up:
as §1

Experiment [13] can be described thus: qHTS of pediatric cancer cell lines to identify multiple opportunities for drug repurposing: Primary screen for DAOY cells (AID 1347090). Further: nearly all actives have a fitted effect of over 55% in size. Summed up: as §3
Potency means the concentration at half of the fitted maximal effect.

Consider `CC(=O)OC1C(C)OC(Oc2c(-c3ccc(O)cc3)oc3cc(O)cc(O)c3c2=O)C(O)C1OC(C)=O` (centres undefined), for which the Potency result in experiment [1], in [2], in experiment [3] and in experiment [7] was “inactive” throughout. The figures for the Potency in experiment [4], in experiment [5] and in experiment [6] were 11.8 µM (active), 27.3 µM (active) and 18.7 µM (active), respectively.

Consider `COc1cc(O)c2c(c1)C(=O)c1cc(C)cc(O)c1C2=O`, for which the Potency entry in [1], in experiment [2], in experiment [3], in experiment [8], in [4] and in experiment [9] was “inactive” in each case. In addition, the Potency result in experiment [5], in experiment [10], in experiment [11] and in experiment [12] was “inactive” in each case.

`O=C(O)C(O)Cc1ccc(O)c(O)c1` (centres undefined): the Potency result in experiment [1], in experiment [2], in experiment [3], in experiment [8], in [5] and in experiment [11] was “inactive” each time. Also, the Potency result in experiment [7] and in experiment [12] was “inactive” throughout.

As to `C=C1C(=O)OC2C=C(C)CCC=C(C)CCC12` (centres undefined), the Potency entry in [1], in experiment [2], in [3], in [5], in experiment [11] and in experiment [7] was “inactive” each time. For the same compound, the Potency in experiment [6] is 33.2 µM (active); in experiment [12] it was 23.5 µM (active).

Consider `COc1ccc(C2Sc3ccccc3N(CCN(C)C)C(=O)C2OC(C)=O)cc1` (centres undefined), for which the Potency entry in [1], in experiment [2], in experiment [3], in experiment [8], in experiment [5] and in experiment [10] was “inactive” throughout. Further, the Potency result in experiment [11] was “inactive”.

For the compound `Cc1ccc(C(C)(O)c2nc3ccccc3s2)c(C)c1` (centres undefined), the Potency result in [1], in experiment [2], in experiment [3] and in experiment [11] was “inactive” in each case. For the same compound, the Potency was 2.96 µM (active) in experiment [4], 1.87 µM (active) in experiment [9], 3.85 µM (active) in [5] and 1.32 µM (active) in [10].

For the compound `O=C1C[C@@H](c2ccc(O)cc2)Oc2cc(O)cc(O)c21`, the Potency entry in experiment [1], in [2], in [3], in [8], in [9] and in [5] was “inactive” in each case. The Potency entry in experiment [10], in [11], in experiment [7] and in experiment [12] was “inactive” each time.

As to `Clc1cc(Cl)cc(CNc2ncncc2-c2ccc3c(c2)OCO3)c1`, the Potency in [1] was 13.2 µM (active); in experiment [2], 18.7 µM (active); in experiment [8], 18.7 µM (active); in experiment [4], 14.8 µM (active); in experiment [9] it was 13.2 µM (active); in experiment [10] it was 11.8 µM (active). In addition, the Potency in [6] was 16.6 µM (active). In addition, the Potency entry in [3] and in experiment [11] was “inactive” in each case.

As to `Oc1ccc(C2=Cc3ccc(O)cc3OC2)cc1`, the Potency in experiment [1] is 9.35 µM (active) and 6.51 µM (active); in experiment [2], 10.5 µM (active); in [3] it was 7.39 µM (active); in experiment [8], 5.26 µM (active); in experiment [4], 2.35 µM (active); in experiment [9] it was 1.66 µM (active). For the same compound, the Potency was 12.2 µM (active) in experiment [5], 1.66 µM (active) in [10], 11.8 µM (active) in experiment [6] and 9.35 µM (active) in experiment [12]. The Potency result in [11] is “inactive”.

`CC[C@]1(O)C[C@@H]2CN(CCc3c([nH]c4ccccc34)[C@@](C(=O)OC)(c3cc4c(cc3OC)N(C)[C@H]3[C@@](O)(C(=O)OC)[C@H](OC(C)=O)[C@]5(CC)C=CCN6CC[C@]43[C@@H]65)C2)C1`: the Potency in [1] is 5.8 µM (active) and 5.17 µM (active) and 1.16 µM (active); in experiment [3], 118 nM (active) and 592 nM (active); in experiment [8], 0.075 µM (active); in [4] it was 21.1 nM (active) and 133 nM (active); in experiment [9], 33.5 nM (active) and 106 nM (active); in [5], 43.7 nM (active) and 174 nM (active). For the same compound, the Potency is 0.188 µM (active) in experiment [10]; 42.2 nM (active) and 168 nM (active) in experiment [6]; 1.33 µM (active) in experiment [12]. The Potency result in [2] is “inactive”.

As for `CC1(C)CCC(CN2CCN(c3ccc(C(=O)NS(=O)(=O)c4ccc(NCC5CCOCC5)c([N+](=O)[O-])c4)c(Oc4cnc5[nH]ccc5c4)c3)CC2)=C(c2ccc(Cl)cc2)C1`, the Potency entry in experiment [1], in [2] and in [3] was “inactive” each time. Further, the Potency in [8] is 2.96 µM (active); in experiment [4], 18.7 µM (active); in experiment [9] it was 0.0074 µM (active); in experiment [5], 27.3 µM (active); in experiment [10], 1.87 µM (active); in experiment [11] it was 18.7 µM (active). In addition, the Potency in experiment [6] was 14.8 µM (active).

Consider `CC#CCn1c(N2CCC[C@@H](N)C2)nc2c1c(=O)n(Cc1nc(C)c3ccccc3n1)c(=O)n2C`, for which the Potency entry in experiment [1], in experiment [3], in [8], in [5], in [10] and in [11] was “inactive” each time.

Consider `CC(=O)N(C)C1(c2ccccc2)CCN(CCC[C@]2(c3ccc(Cl)c(Cl)c3)CCCN(C(=O)c3ccccc3)C2)CC1`, for which the Potency in experiment [1] was 10.5 µM (active) and 13 µM (active); in experiment [2], 26.4 µM (active); in experiment [9] it was 20.9 µM (active); in [5] it was 30.6 µM (active); in experiment [6] it was 33.2 µM (active); in experiment [12], 23.5 µM (active).

Consider `CN1CCN(CCOc2cc(OC3CCOCC3)c3c(Nc4c(Cl)ccc5c4OCO5)ncnc3c2)CC1`, for which the Potency result in [1] and in experiment [3] was “inactive” throughout. The Potency in [13] was 18.7 µM (active); in experiment [8] it was 9.35 µM (active); in experiment [4] it was 11.8 µM (active); in experiment [9], 11.8 µM (active); in experiment [5] it was 7.69 µM (active).

As for `CC(C)C(=O)Oc1ccc(CO)cc1[C@H](CCN(C(C)C)C(C)C)c1ccccc1`, the Potency result in experiment [1], in experiment [3], in experiment [13], in experiment [8], in [4] and in experiment [9] was “inactive” each time. In addition, the Potency entry in [5], in experiment [10], in experiment [11], in experiment [6] and in experiment [7] was “inactive” throughout.

With `O=C(O)Cc1cccc2ccccc12`, the Potency result in experiment [1], in experiment [3], in [13], in [8], in experiment [4] and in experiment [9] was “inactive” in each case. Further, the Potency entry in experiment [5], in [10], in experiment [11], in experiment [6], in experiment [7] and in [12] was “inactive” in each case.

For `O=C(O)c1c(Cl)c(Cl)c(Cl)c(Cl)c1-c1c2cc(I)c(=O)c(I)c-2oc2c(I)c(O)c(I)cc12`, the Potency result in experiment [1] and in experiment [2] was “inactive” each time. In [7], the Potency is 24.1 µM (active).

Turning to `COC(=O)N[C@H](C(=O)N1CCC[C@@H]1c1ncc(-c2ccc(-c3ccc(-c4cnc([C@@H]5CCCN5C(=O)[C@@H](NC(=O)OC)C(C)C)[nH]4)cc3)cc2)[nH]1)C(C)C`, the Potency entry in experiment [1], in experiment [3] and in [7] was “inactive” throughout. The Potency in [8] is 23.5 µM (active); in [10], 26.4 µM (active); in experiment [6], 18.7 µM (active).
